For 8 compounds, inhibition results are on record in PubChem BioAssay.

Active and inactive are the calls of the source.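 The calls were made as follows: active = inhibition at or above 50% relative to wild type and mutant plate controls; inactive = inhibition below 50%.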

This assay is described as follows: inhibitors of Chlamydomonas gravitaxis, primary screen, whole organism, Chlamydomonas reinhardtii, WT vs cilia-less mutant, absorbance, 96-well (AID 463189).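 Also: 0% = wild type cc124 cells in DMSO and 100% = ciliumless bld1 mutant cells.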 The settings on record: OD600 absorbance, 2 days, at 10 µM, stronger effect = higher value.
`NC1CCN(O)C1=O` (stereo not drawn): the inhibition was 2.51% (inactive).

On to `FC(F)(F)c1ccccc1-n1ccnc1`, for which the inhibition was 2.41% (inactive).

With `CC(C)(CO)Cc1cc(C(C)(C)C)c(O)c(C(C)(C)C)c1`, the inhibition is -2.65% (inactive).

On to `CC(N)=O`, for which the inhibition was 0.285% (inactive).

In the case of `O=C(O)CCC(C(=O)O)N1C(=O)c2ccccc2C1=O` (stereo not drawn), the inhibition was 0.124% (inactive).

In the case of `COC(=O)c1c(-c2cc(OC)c(OC)c(OC)c2)c2ccnc(OCc3ncccn3)c2c(=O)n1Cc1ccnc(C)c1`, the inhibition is -6.21% (inactive).

Regarding `O=C(O)c1cc2cc(Cc3cccnc3)ccc2o1`, the inhibition was -4.17% (inactive).

As to `CCC1(O)CC2CN(CCc3c([nH]c4ccccc34)[C@@](C(=O)OC)(c3cc4c(cc3OC)N(C=O)C3[C@]45CCN4CC=C[C@@](CC)([C@@H](OC(C)=O)[C@]3(O)C(=O)OC)[C@H]45)C2)C1` (stereo partly drawn), the inhibition was 1.07% (inactive).

As usually defined, the inhibition is the drop in the measured response relative to a control, in per cent.
